This excerpt belongs to a sample that is enriched for hits.
nsP2pro primary = inhibitors of chikungunya virus nsP2 protease. actives 1.1% (n = 31,000). FRET peptide cleavage, nsP2pro, fluorescence 1 h. Potency, µM (doses to about 24.9 µM), inactives show top-dose activity change, negative = inhibition, usual class: inhibitors. Q8JUX6; note: nearly all actives have a fitted effect of over 60% in size
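FRET cleavage of 2.5 uM peptide 2 by 150 nM CHIKV protease domain at pH 8.0 (Tris, Tween 20). Compounds at 7 concentrations (up to 25 uM) preincubated 15 min. Fluorescence read after 1 h at room temperature.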
CHIKV nsP2 cell = cell-based CHIKV nsP2 protease inhibition, secondary | shares compounds with nsP2pro primary | cell-based CHIKV nsP2 protease reporter assay | Potency, µM (titrated, usually from 51.1 µM), inactives show at the highest dose activity change, negative = inhibition, usual class: inhibitors | actives 10% (n = 450) | AID 1964100; note: nearly all actives have a fitted effect of over 70% in size
Target sequence (Q8JUX6 220-798 limits assumed): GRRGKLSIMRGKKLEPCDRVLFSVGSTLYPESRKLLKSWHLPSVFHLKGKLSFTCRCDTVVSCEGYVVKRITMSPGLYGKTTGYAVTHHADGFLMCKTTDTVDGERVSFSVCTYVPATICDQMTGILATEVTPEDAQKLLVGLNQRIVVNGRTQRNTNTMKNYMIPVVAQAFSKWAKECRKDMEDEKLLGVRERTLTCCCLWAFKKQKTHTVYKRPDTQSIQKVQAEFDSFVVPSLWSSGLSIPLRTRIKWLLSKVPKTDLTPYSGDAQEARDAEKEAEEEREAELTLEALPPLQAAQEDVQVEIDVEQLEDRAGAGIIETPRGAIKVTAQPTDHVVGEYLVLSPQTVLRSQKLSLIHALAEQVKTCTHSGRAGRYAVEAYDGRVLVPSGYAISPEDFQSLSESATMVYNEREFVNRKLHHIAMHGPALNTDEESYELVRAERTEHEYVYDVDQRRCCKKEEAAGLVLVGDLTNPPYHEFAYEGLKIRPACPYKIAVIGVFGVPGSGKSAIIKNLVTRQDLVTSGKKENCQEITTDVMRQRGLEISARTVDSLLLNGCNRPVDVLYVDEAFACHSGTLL
CHIKV NSP2 FL = full-length CHIKV NSP2 protease inhibition, selectivity | shares compounds with nsP2pro primary | Full-length CHIKV NSP2 protease enzymatic counterscreen | Potency, µM (doses to about 50.7 µM), for inactives: top-dose activity change, negative = inhibition, most hits filed as inhibitors | actives 39% (n = 410); note: nearly all actives have a fitted effect of over 65% in size
Furin counter = inhibits human furin in a CHIKV nsP2 protease selectivity counterscreen. Potency, µM (highest dose often 50.6 µM), for inactives: at the top dose activity change, negative = inhibition, hits mostly inhibitors. actives 6% (n = 410). AID 1964102. Recombinant human furin enzymatic counterscreen, fluorogenic substrate. shares compounds with nsP2pro primary
NS23 peptide cs = selectivity test for CHIKV nsP2 protease inhibitors: endogenous NS2/3 peptide; AID 1964103; Purified CHIKV nsP2 protease, endogenous NS2/3 peptide cleavage; shares compounds with nsP2pro primary; Potency, µM (highest dose often 51 µM), for inactives: top-dose activity change, negative = inhibition, actives largely listed as inhibitors; actives 34% (n = 410); note: nearly all actives have a fitted effect of over 55% in size
Papain counter = papain protease inhibition, counterscreen for nsP2pro inhibitors. shares compounds with nsP2pro primary. purified papain protease activity, enzymatic inhibition. Potency, µM (top dose mostly 51 µM), for the others: at the highest dose activity change, negative = inhibition, usual class: inhibitors. actives 5% (n = 410). AID 1964104
nsP2pro confirm = confirmation of CHIKV nsP2 protease inhibitors; shares compounds with nsP2pro primary; CHIKV nsP2 protease enzymatic activity, qHTS; Potency, µM (highest dose often 25.5 µM), inactives show at the highest dose activity change, negative = inhibition, usual class: inhibitors; actives 43% (n = 410); AID 1964105; note: nearly all actives have a fitted effect of over 75% in size
HCV NS3 counter = selectivity counter-screen for CHIKV nsP2 protease inhibitors: HCV NS3/4A; Potency, µM (series often up to 50.9 µM), most hits filed as inhibitors; HCV NS3/4A protease biochemical counterscreen; actives 20% (n = 410); shares compounds with nsP2pro primary; note: nearly all actives have a fitted effect of over 55% in size
Starred values were filed as active, the others as inactive; [ ] = dose if it differs, or a comment. Calls come from the whole dose curve. % is set by controls: 0 for no effect and ±100 for the full control effect; potency is the fitted concentration of half-maximal effect.

What do the screens show for `CCCCC(F)(F)C1(O)CCC2C(CC(=O)C2CCCCCCC(=O)O)O1` (stereo not drawn)?
nsP2pro primary: 8%

How did C=C1C(=O)O[C@@H]2[C@H]1CC(=O)[C@H](C)[C@@](O)(C(=O)/C=C/C)[C@H]2OC(=O)C(C)CC (stereo partly drawn) do in these assays?
nsP2pro primary: inconclusive; CHIKV nsP2 cell: inconclusive; CHIKV NSP2 FL: inconclusive; Furin counter: 5%[33.5 µM]; NS23 peptide cs: 13µM*; Papain counter: -5%[33.5 µM]; nsP2pro confirm: inconclusive; HCV NS3 counter: inactive

What do the screens show for `CC(C)Oc1ccc(-c2ccc(=O)n(CC(=O)NCCc3ccccc3)n2)cc1`?
nsP2pro primary: 1%

Results for Cc1ccc(OCCn2c(CCNC(=O)c3cc(N)ccc3N)nc3ccccc32)cc1 ?
nsP2pro primary: -1%

Results for O=C1COc2ccc(-c3cccc(O)c3)nc2CN1Cc1ccc(C(F)(F)F)cc1 ?
nsP2pro primary: inactive

What do the screens show for `CCN1CCN(CC(O)COc2cccc(CNCc3cnn(CC)c3)c2)CC1` (stereo not drawn)?
nsP2pro primary: inactive

How did Cn1cncc1CN1CCC2(CCN(C3CCOCC3)CC2)C(CO)C1 (stereo not drawn) do in these assays?
nsP2pro primary: -8%

How did C=C1C(=O)O[C@@H]2C[C@H](C)[C@@H]3CC(=O)C(C)=C3C[C@H]12 do in these assays?
nsP2pro primary: 0.44µM*; CHIKV nsP2 cell: inconclusive; CHIKV NSP2 FL: inconclusive; Furin counter: -7%; NS23 peptide cs: inconclusive; Papain counter: -3%; nsP2pro confirm: inconclusive; HCV NS3 counter: inactive

What do the screens show for `Cc1ccc(NC(=O)Nc2ccc3c(c2)N(C)C(=O)c2ccccc2S3)c(C)c1`?
nsP2pro primary: -8%

Results for Cc1ccc(OCCn2c(CCNC(=O)c3ccccc3N)nc3ccccc32)cc1 ?
nsP2pro primary: 4.5µM*; CHIKV nsP2 cell: 138%; CHIKV NSP2 FL: 0.52µM*; Furin counter: 21µM*; NS23 peptide cs: 1.6µM*; Papain counter: -23%; nsP2pro confirm: 1µM*; HCV NS3 counter: 0.52µM*

What do the screens show for `Cc1nc(C#Cc2ccnc(Cl)c2)c(C)n1-c1ccc(F)cc1`?
nsP2pro primary: 4%

How did CN1c2c(nc(N)[nH]c2=O)NC[C@@H]1CNc1ccc(C(=O)N[C@@H](CCC(=O)O)C(=O)O)cc1 do in these assays?
nsP2pro primary: -5%[2.68 µM]

What do the screens show for `C[S+](=O)([O-])c1cccc(NC(=O)Cc2c[nH]c3ncc(-c4cccnc4)cc23)c1`?
nsP2pro primary: inactive

Results for C=C1C(=O)O[C@@H]2[C@H]1[C@H](O)C[C@]1(C)[C@@H](O)CC=C(C)[C@@H]21 ?
nsP2pro primary: inconclusive; CHIKV nsP2 cell: inconclusive; CHIKV NSP2 FL: -7%; Furin counter: 2%; NS23 peptide cs: -11%; Papain counter: -11%; nsP2pro confirm: -17%; HCV NS3 counter: inactive

Results for CC1(C)CC2=C3C=CC4C5(C)CCC(O)C(C)(C)C5CCC4(C)C3(C)CCC2(C)C(O)C1 (stereo not drawn) ?
nsP2pro primary: 54%[10 µM]

Results for Cc1noc(C2CCCCN2C(=O)c2ccoc2)n1 (stereo not drawn) ?
nsP2pro primary: -15%

What do the screens show for `CCCCC/C=C\C/C=C\CCCCCCCC(=O)NC(C)c1ccccc1` (stereo not drawn)?
nsP2pro primary: -14%

Results for O=C(O)c1cccc(-c2noc(-c3ccc(C(F)(F)F)cc3)n2)c1 ?
nsP2pro primary: -2%

How did Cc1c(F)cc(C(=O)NC2CC2)cc1-c1c(F)cn2c(C(C)(C)C)nnc2c1F do in these assays?
nsP2pro primary: 7%

How did CCCNC(=O)N(C1CCOCC1)C1CCN(C(=O)CCC(=O)c2ccc(F)cc2)CC1 do in these assays?
nsP2pro primary: -7%

How did CCOC(=O)C1=C(C)NC(C)=C(C(=O)OCC)C1c1ccccc1/C=C/C(=O)OC(C)(C)C do in these assays?
nsP2pro primary: -21%

How did CCN1C(=O)c2ccccc2Sc2ccc(NC(=O)c3cccc(C)c3)cc21 do in these assays?
nsP2pro primary: -4%

How did O=C(c1cc(-c2ccco2)[nH]n1)N1CCC(n2cnc3ccccc32)C1 (stereo not drawn) do in these assays?
nsP2pro primary: 0.71µM*; CHIKV nsP2 cell: inconclusive; CHIKV NSP2 FL: 7.3µM*; Furin counter: -8%; NS23 peptide cs: inconclusive; Papain counter: -3%; nsP2pro confirm: inconclusive; HCV NS3 counter: 3.3µM*

Results for COc1nc2ccc(Br)cc2cc1[C@@H](c1ccccc1)[C@@](O)(CCN(C)C)c1cccc2ccccc12 ?
nsP2pro primary: 1.2µM*; CHIKV nsP2 cell: inconclusive; CHIKV NSP2 FL: inconclusive; Furin counter: -13%; NS23 peptide cs: inconclusive; Papain counter: -25%; nsP2pro confirm: 7.1µM*; HCV NS3 counter: inactive

What do the screens show for `Cc1cc2c(s1)c1cnn(Cc3c(Cl)ccc(C)c3F)c(=O)c1n2C`?
nsP2pro primary: inactive

How did CC1=C2C[C@@]3(C)[C@@H](CCC[C@@H]3C)C[C@@]2(O)OC1=O do in these assays?
nsP2pro primary: -27%

What do the screens show for `O=c1[nH]c(-c2ccc(C(F)(F)F)cc2)nc2c1CSCC2`?
nsP2pro primary: inconclusive; CHIKV nsP2 cell: 12%; CHIKV NSP2 FL: -10%; Furin counter: 0%; NS23 peptide cs: -1%; Papain counter: -1%; nsP2pro confirm: -9%; HCV NS3 counter: inactive

How did CC(C)(C)OC(=O)N1CCN(c2ccc(NCc3coc(-c4ccc(C#N)cc4)c3)cc2)CC1 do in these assays?
nsP2pro primary: 10µM*; CHIKV nsP2 cell: inconclusive; CHIKV NSP2 FL: -27%; Furin counter: -4%; NS23 peptide cs: -12%; Papain counter: -9%; nsP2pro confirm: 9%; HCV NS3 counter: inconclusive

How did CN(C)CC(=O)Nc1ccc2[nH]c(=O)c3ccccc3c2c1 do in these assays?
nsP2pro primary: 1%

Results for O=C1NC(Cc2ccccc2)C(=O)N2CCCC12 (stereo not drawn) ?
nsP2pro primary: 16%

Results for CC(=O)OC[C@@]12[C@@H](OC(C)=O)C[C@@H](C)[C@](C)([C@@H]3C[C@H]4C=CO[C@H]4O3)[C@H]1CCC[C@]21CO1 ?
nsP2pro primary: 4%[10 µM]

What do the screens show for `Cc1ccc(OCCn2c(CCNC(=O)c3ccccc3Br)nc3ccccc32)cc1`?
nsP2pro primary: -6%

Results for CO[C@@H]1COCC[C@@H]1N[C@@H]1CC[C@@](C(=O)N2CCc3ncc(C(F)(F)F)cc3C2)(C(C)C)C1 ?
nsP2pro primary: -9%[10 µM]
